# Measured values from PubChem BioAssay (Tox21).
# The source made the active and inactive calls. A call without a number means that no potency is given here. Calls come from the whole dose curve; as a rule, active = well fitted activation curve with a large enough effect in the repeat runs; inconclusive = weak or mixed curves; inactive = flat fitted curve, though single readings scatter.
# Biological target: KiSS-1 receptor (Homo sapiens) (UniProt Q969F8)
# Assay: Human kisspeptin (KISS1R) small molecule agonists, calcium flux assay in KISS1R-HEK293 cells (AID 1920064)
# Conditions: KISS1R-HEK293, calcium flux fluorescence, agonist; series mostly up to 76.8 µM
# Excerpt: National Center for Advancing Translational Sciences [NCATS]
# Division of Preclinical Innovation [DPI]
# U.S. Environmental Protection Agency [EPA]
# National Institutes of Environmental Health Sciences [NIEHS]
# National Toxicology Program [NTP]
# U.S. Food and Drug Administration [FDA]
# Kisspeptin and its receptor KISS1R play key roles in mammalian reproduction due to their involvement in the onset of puberty and control of the hypothalamic-pituitary-gonadal axis such as regulates GnRH release from the hypothalamus. The kisspeptin/KISS1R system also plays a direct role in peripheral organs (including the ovary, testis, uterus, and placenta) and is implicated in reproductive diseases such as miscarriage and polycystic ovary syndrome (PCOS). Abnormal KISS1R activity is associated with abnormal puberty, infertility, endometriosis, and hormone-dependent tumors. The KISS1 receptor (KISS1R, also called GPR54), a G-protein-coupled receptor (GPCR), acts (through phospholipase C) to increase intracellular inositol trisphosphate and then release intracellular calcium stores. Cell-based KISS1R-HEK293 assay is using HEK293 cells that have been genetically engineered to express the human KISS1R, which activity can be measured by calcium signaling. A compound/drug can activate (agonist) KISS1R that can be monitored by levels of intracellular calcium.
# KISS1R-HEK293 cells developed by Codex Corp contain human KISS1R gene, which was stably integrated into HEK 293 cells. The compound activation can be detected by fluorescence intensity via calcium flux assay. This cell line has been used to screen the Tox21 10K compound library to identify agonists of KISS1R.
# KISS1R-Hek293 cells were dispensed at 1500 cells/4uL/well in 1536-well black wall/clear bottom plates using a multidrop dispenser. After the assay plates were incubated at a 37 C/5% CO2 incubator for 18 hours, 4 microL of Calcium Dye Solution was added to each well. The plates were incubated at 37 C for 1 hour. And then 23 nL of compounds dissolved in DMSO, positive controls, or DMSO only was transferred to the assay plate by a pin tool station. The fluorescence intensity in the plates was measured using FDSS 7000EX kinetic plate reader with a filter set of Ex/Em=480/540 for 3 min at 1 sec intervals. Each test compound was measured at 15 concentrations and in triplicates.
# Sequence of KiSS-1 receptor (Homo sapiens) (Q969F8 whole entry, looked up): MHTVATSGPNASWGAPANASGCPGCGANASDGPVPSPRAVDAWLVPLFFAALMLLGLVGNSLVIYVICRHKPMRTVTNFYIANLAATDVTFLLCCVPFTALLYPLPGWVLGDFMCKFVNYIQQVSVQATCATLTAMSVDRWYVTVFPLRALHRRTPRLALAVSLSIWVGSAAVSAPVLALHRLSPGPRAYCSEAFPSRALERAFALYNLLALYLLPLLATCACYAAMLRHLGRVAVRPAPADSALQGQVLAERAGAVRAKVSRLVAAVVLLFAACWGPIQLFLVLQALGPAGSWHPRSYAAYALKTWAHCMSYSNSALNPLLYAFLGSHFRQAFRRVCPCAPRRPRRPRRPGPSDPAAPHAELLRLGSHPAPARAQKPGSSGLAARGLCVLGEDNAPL
row,Structure (SMILES),Potency
1,CCCCOCCOP(=O)(OCCOCCCC)OCCOCCCC,inactive
2,CCOC(=O)c1cncn1C(C)c1ccccc1 (stereo not given),inactive
3,CCOP(=S)(OCC)Oc1cnc2ccccc2n1,inactive
4,c1ccc(NNc2ccccc2)cc1,inactive
5,CS(=O)(=O)Cl,inactive
6,COS(=O)(=O)c1ccc(C)cc1,inactive
7,CC(c1ccc(O)cc1)c1ccc(O)cc1,inactive
8,O=S(=O)(O)O,inactive
9,C[C@H]1O[C@H](OC2[C@@H](O)[C@@H](O)C(O)[C@H](O)[C@H]2O)[C@@H](N)C[C@@H]1N=C(N)C(=O)O (stereo not given in full),inactive
10,CCOC(=O)CC(SP(=O)(OC)OC)C(=O)OCC (stereo not given),inactive
11,CNC(=O)Oc1c(C(C)(C)C)cc(C)cc1C(C)(C)C,inactive
12,Nc1ccc(-c2ccc(N)c(Cl)c2)cc1Cl,inactive
13,O=P(O)(O)CCCl,inactive
14,CC(C)(N)Cc1ccccc1Cl,inactive
15,c1ccc(C2CO2)cc1 (stereo not given),inactive
16,CN(C)CCc1ccc(O)cc1,inactive
17,Nc1ccc(Br)cc1,inactive
18,Oc1c(Cl)c(Cl)c(Cl)c(Cl)c1Cl,inactive
19,CCN(CC)c1ccccc1,inactive
20,OCCSCSCCO,inactive

row,Structure (SMILES),Potency
1,CCOC(=O)C(c1c(O)c2ccccc2oc1=O)c1c(O)c2ccccc2oc1=O,inactive
2,O=C(O)C(Cl)Br (stereo not given),inactive
3,COC(=O)Nc1nc2ccccc2[nH]1,inactive
4,Cc1ccccc1O,inactive
5,CC(C)C1(C)N=C(c2nc3ccccc3cc2C(=O)O)NC1=O (stereo not given),inactive
6,c1ccc2c(c1)CCCC2,inactive
7,Cc1ccccc1N,inactive
8,CN(C)NC(=O)CCC(=O)O,inactive
9,CCCC[N+]1(C)CCCC1,inactive
10,CC(C)C#N,inactive
11,CCCCCBr,inactive
12,CCCCCCCCCc1ccc(O)cc1,inactive
13,BrCc1ccc(Br)cc1,inactive
14,CC(C)N(C(=O)CCl)c1ccccc1,inactive
15,CNC(=O)Oc1ccccc1OC(C)C,inactive
16,O=C1CCCN1,inactive
17,COP(=S)(OC)SCn1nnc2ccccc2c1=O,inactive
18,CCC(C)(C)c1ccc(O)cc1,inactive
19,CCOP(=O)(OCC)OCC,inactive
20,CCN,inactive
